FXIIa inh: inhibitors of human coagulation factor XIIa. 0.2% of 33,000 active. purified human FXIIa, AMC substrate fluorescence, 2 h. AID 701. P00748. inhibition, % at 10 µM; in the data active = inhibition above about 30%
FXIa single inh: blocks human coagulation factor XIa activity; P03951; purified human FXIa, fluorogenic AMC substrate cleavage; inhibition, % at 10 µM; 0.3% of 33,000 active;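 active = inhibition above 40% in the primary screen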
Hits are given with their value; - = inactive. The list is not random: actives were taken first. Their share in the collection is about 0.33%.

SMILES	FXIIa inh	FXIa single inh
COc1ccc(OC)c(S(=O)(=O)Nc2cccc(F)c2)c1	-	-
COc1cc(NS(=O)(=O)c2ccc(Br)s2)cc(OC)c1	-	-
O=C(Oc1nsnc1N1CCOCC1)c1ccccc1	63	66
COC(=O)c1ccc(NC(=O)c2ccccc2SC)cc1	-	-
CCCCc1c(O)nc(SCC(=O)NC(C)(C)C)n(-c2ccccc2C)c1=O	-	-
COc1cc(C(N)=O)ccc1OCc1ccccc1	-	-
COc1cc(OC)cc(-c2nc3ccccc3c(=O)o2)c1	-	-
O=C(Nc1nc2n(n1)C(c1ccc(Cl)cc1)CC(c1ccc(Cl)cc1)N2)c1ccco1 (stereo unspecified)	45.9	-
COC(=O)C(C(=O)OC)C(C)C(C(=O)OC)C(=O)OC	-	-
O=C(NCc1ccc2c(c1)OCO2)C1CCCN(S(=O)(=O)c2cccc3nonc23)C1 (stereo unspecified)	-	-
N#CC(c1ccc(O)cc1)N1CCOCC1 (stereo unspecified)	-	-
COc1ccc2c(c1)CCc1c(C(=O)Nc3c(C)nn(Cc4ccccc4)c3C)noc1-2	-	-
COC(=O)c1sc(NC(=O)CC(C)C)c(C(=O)OC)c1C	-	43
Cc1ccc(S(=O)(=O)/C(C#N)=C/c2c(N3CCC(C(N)=O)CC3)nc3ccccn3c2=O)cc1	-	-
CN(c1ccc(C(=O)Nc2ccccc2C(=O)N2CCOCC2)cc1)S(C)(=O)=O	-	-
CSCCC(NC(=O)OC(C)(C)C)C(=O)NC(C(=O)NC(CC(C)C)C(N)=O)C(C)C (stereo unspecified)	-	-
N#Cc1c(SCC(N)=O)nc2c(c1-c1ccc(OCc3ccccc3)cc1)CCCC2	-	-
Cc1cc2n(c(=O)c1C#N)CCCN2c1ccccc1	-	-
COc1ccccc1-n1cnnc1SCC(=O)Nc1nc(C)c(Cl)cc1Cl	-	43.4
O=C(OCCN1CCOCC1)c1cccs1	-	-
COc1cccc(NC(=O)C(NCC2CCCCC2)c2ccccc2)c1 (stereo unspecified)	-	-
CCN(CC)CCNC(=O)C(C)c1nn(C)c(=O)c2ccccc12 (stereo unspecified)	-	41.6
CCc1ccc(NC(=O)Cn2nc(C(F)(F)F)c3c2CCC3)cc1	-	44
CC(=O)c1ccc(OC(=O)c2ccc(Br)o2)cc1	49.6	-
COc1cc(/C=c2\sc3n(c2=O)CCCN=3)ccc1O	-	42.9
SMILES	FXIIa inh	FXIa single inh
COCCNC(=O)COC(=O)c1[nH]c(C)c(C(C)=O)c1C	-	-
O=C(c1ccc(F)cc1)N1CCN(C(=O)c2cccnc2)CC1	-	50
Cc1cc(NC(=O)c2cccc(F)c2)ncc1NC(=O)c1ccco1	-	-
CC(=O)/C=C1/SC(CC(=O)O)C(=O)N1c1ccccc1 (stereo unspecified)	-	-
CN(CC(=O)O/N=C(\N)c1ccc([N+](=O)[O-])cc1)S(=O)(=O)c1ccccc1	-	-
CCOC(=O)CN1C(=O)c2ccccc2C1=O	-	-
CCOC(=O)COc1ccc(S(=O)(=O)Nc2ccc(C)cc2)cc1	-	-
Cc1ccc(C(=O)n2nnc3ccccc32)cc1	68.2	96.6
CCOC(=O)N1CCN(CC(=O)Nc2ccc(C)cc2)CC1	-	-
COc1ccc2c(c1)CCc1c(C(=O)NCc3ccc(Cl)cc3)noc1-2	81.2	-
CC(C)Oc1cccc(C(=O)O)c1	-	-
Cc1cc(C(=O)COC(=O)C2=NNC(=O)CC2)c(C)n1-c1cccc(C(F)(F)F)c1	-	-
N#CC1=C(N2CCCCC2)c2cc3c(n2C1=O)CCCC3	-	-
Nc1nc(SCC(=O)NCCC(c2ccccc2)c2ccccc2)n[nH]1	-	-
c1ccc(CCn2c3ccccc3c3nnc(SCc4ccc5nonc5c4)nc32)cc1	-	-
O=C1N=C(c2ccccc2)S/C1=C\c1cccs1	46.0	-
O=C(O)c1ccc(NS(=O)(=O)c2ccc(Cl)cc2)cc1	-	-
CN1C(=O)/C(=C/c2cn(CC(=O)N3CCCCC3)c3ccccc23)c2ccccc21	-	-
CCN(CC)C(=O)Oc1ccc2c(=O)c(-c3ccccc3)coc2c1	-	-
O=C(Oc1ccc(OC(=O)N2CCOCC2)cc1)c1ccccc1	-	-
O=C(O)C[CH2][Ge](=[O])[O][Ge](=[O])[CH2]CC(=O)O	-	-
CCS(=O)(=O)c1ccc2oc(SCC(=O)NC(C)C3CC4CCC3C4)nc2c1 (stereo unspecified)	-	-
CCCN(CCC)C(C(=O)Nc1cccc(OC)c1)c1ccccc1 (stereo unspecified)	-	104.5
O=C(Nc1ccccc1C(=O)N1CCOCC1)c1ccc(F)cc1	-	46.7
COc1ccc(OCCSc2ncn[nH]2)cc1	-	43
Cc1ccc(C(=O)ONc2ccc(N=NC(=O)c3ccccc3O)cc2)cc1	-	43
C[N+](C)(C)CCOP(=O)(O)OP(=O)([O-])OC[C@H]1O[C@@H](n2ccc(N)nc2=O)[C@H](O)[C@@H]1O	-	-
CC(O)CNC(=O)c1ccc(-c2nn(C)c(=O)c3ccccc23)cc1 (stereo unspecified)	-	-
Cc1c(O)ccc(C(=O)CN2C(=O)c3ccccc3C2=O)c1O	-	58.8
